From the supplement of paper PMC10127200
Counter-ions that a name gives are not always drawn.

Columns and labels:
Assay in all cases: Euclidean distance of Cell Painting phenotypic profile (signed KS, 77 features) to DMSO centroid (dimensionless distance); 5 or 10 uM (library dependent); higher = stronger phenotypic change vs DMSO (phenoactivity)
Conditions in all cases: 48 h
[1] = test system: 786-O
Outline: (§1)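 Harmony extracted 77 features from 20X confocal images (9 fields/well) of stained cells, scoring each as a signed Kolmogorov-Smirnov statistic against same-plate vehicle wells. The cells, five cancer lines and a healthy fibroblast line, had received library compounds for 48 h at 10 or 5 uM depending on library, with 0.1% DMSO final. Phenoactivity is the Euclidean distance from each plate-position-corrected, correlation-weighted, top-dose replicate-averaged profile to the median vehicle profile.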

[2] = test system: A549
Outline: as §1

[3] = test system: DU145
Outline: as §1

[4] = test system: FB
Outline: as §1

[5] = test system: HEPG2
Outline: as §1

[6] = test system: OVCAR4
Outline: as §1

Structure (SMILES) | Euclidean distance [1] | Euclidean distance [2] | Euclidean distance [3] | Euclidean distance [4] | Euclidean distance [5] | Euclidean distance [6]
CCC(=O)O[C@@H](O[P@](=O)(CCCCc1ccccc1)CC(=O)N1C[C@H](C2CCCCC2)C[C@H]1C(=O)O)C(C)C [Fosinopril Sodium] | 1.19 | 0.719 | 1.62 | 0.746 | 0.444 | 1.23
O=c1ncn2nc(Sc3ccc(F)cc3F)ccc2c1-c1c(Cl)cccc1Cl | 1.78 | 0.873 | 1.38 | 1.63 | 1.25 | 1.55
CC[C@]12CCCN3CCc4c(n(c5ccccc45)[C@@](O)(C(=O)OC)C1)[C@@H]32 [Vincamine] | 1.3 | 1.33 | 0.578 | 0.795 | 0.91 | 1.18
CN1CCN(C2CCN(C(=O)Nc3cc(Oc4ccc(NC(=O)C5(C(=O)Nc6ccc(F)cc6)CC5)c(F)c4)ccn3)CC2)CC1 [Golvatinib (E7050)] | 1.08 | 1.47 | 1.32 | 3.36 | 3.28 | 1.45
Cc1cc(C)c(Nc2ccnc(Nc3ccc(C#N)cc3)n2)c(C)c1 [Dapivirine (TMC120)] | 2.34 | 2.56 | 1.87 | 1.33 | 3.09 | 2.01
CNS(=O)(=O)CCc1ccc2[nH]cc(C3CCN(C)CC3)c2c1 [Naratriptan] | 1.48 | 0.741 | 1.01 | 0.996 | 0.943 | 1.33
COc1ccc(Cl)cc1C(=O)NCCc1ccc(S(=O)(=O)NC(=O)NC2CCCCC2)cc1 [Glyburide] | 1.1 | 0.731 | 1.49 | 1.27 | 2.08 | 1.32
Cc1cc(O)c2c(c1)C(=O)c1cc(O)cc(O)c1C2=O [Emodin] | 1.3 | 1.13 | 1.01 | 1 | 1.85 | 0.712
N[C@@H](C(=O)N[C@@H]1C(=O)N2C(C(=O)O)=C(Cl)CS[C@H]12)c1ccccc1 [Cefaclor] | 1.19 | 0.817 | 0.688 | 0.8 | 0.709 | 1.53
COc1cc(C[C@H]2C(=O)OC[C@@H]2Cc2ccc(OC)c(OC)c2)ccc1O [(-)-Arctigenin] | 1.04 | 1.48 | 1.36 | 0.929 | 2.46 | 1.29
Nc1nc(F)nc2c1ncn2[C@@H]1O[C@H](COP(=O)(O)O)[C@@H](O)[C@@H]1O [Fludarabine Phosphate] | 2.13 | 2.48 | 1.94 | 3.2 | 1.57 | 2.98
CNC(=O)c1nn(C)c2c1C(C)(C)Cc1cnc(Nc3ccc(N4CCN(C)CC4)cc3)nc1-2 | 2.4 | 3.03 | 2.9 | 3.36 | 2.65 | 2.9
CCc1cc(C(N)=O)ccc1-n1nc(C(C)C)c2c(-n3cnc(-c4cnn(C)c4)c3)ccnc21 | 3.26 | 3.06 | 3.79 | 3.38 | 3.38 | 2.86
NC(=O)Cc1cccc(C(=O)c2ccccc2)c1N [Nepafenac] | 1.03 | 1.31 | 2.96 | 1.25 | 1.14 | 0.874
CS(=O)(=O)CCC#N [Dapansutrile (OLT1177)] | 0.937 | 0.857 | 2.91 | 0.633 | 0.92 | 1.45
C[C@@H]1O[C@@H](O[C@H]2[C@H](Oc3cc(O)c4c(c3)O[C@H](c3ccc(O)cc3)CC4=O)O[C@H](CO)[C@@H](O)[C@@H]2O)[C@H](O)[C@H](O)[C@H]1O [Naringin] | 1.25 | 1.01 | 0.644 | 1.2 | 0.575 | 1.74
OC[C@H]1O[C@@H](Oc2ccc(O)cc2)[C@H](O)[C@@H](O)[C@@H]1O [Arbutin] | 1.12 | 0.916 | 2.06 | 0.914 | 0.919 | 1.73
CN1C(=O)C(C)(C)Oc2c(-c3cn(C)c(=O)c4[nH]ccc34)cc(S(C)(=O)=O)cc21 | 4.28 | 2.7 | 2.87 | 3.94 | 2.29 | 2.42
CCCN(CCC)S(=O)(=O)c1ccc(C(=O)O)cc1 [Probenecid] | 1.08 | 0.549 | 1.42 | 0.831 | 0.652 | 1.69
COc1cc2c(cc1OC)C(=O)C(CC1CCN(Cc3ccccc3)CC1)C2 (configuration not stated) [Donepezil] | 0.813 | 1.25 | 0.73 | 0.785 | 1.27 | 1.27
CC(=O)Oc1ccccc1C(=O)Nc1ncc([N+](=O)[O-])s1 [Nitazoxanide] | 1.27 | 1.18 | 1.96 | 1.68 | 1.32 | 1.34
N#CCC1(n2cc(-c3ncnc4[nH]ccc34)cn2)CN(C2CCN(C(=O)c3ccnc(C(F)(F)F)c3F)CC2)C1 | 1.27 | 1.05 | 1.46 | 1.34 | 0.742 | 1.05
Nc1nc(O)c2ncn(CCC(CO)CO)c2n1 [Penciclovir] | 0.815 | 0.334 | 0.816 | 0.496 | 0.404 | 1.17
O=c1ccn([C@@H]2O[C@H](COP(=O)(O)OP(=O)(O)OP(=O)(O)O)[C@@H](O)[C@H]2O)c(=O)[nH]1 [UTP. Trisodium Salt] | 1.15 | 0.718 | 0.761 | 0.666 | 1.23 | 0.979

Structure (SMILES) | Euclidean distance [1] | Euclidean distance [2] | Euclidean distance [3] | Euclidean distance [4] | Euclidean distance [5] | Euclidean distance [6]
CCCc1nn(C)c2c(=O)[nH]c(-c3cc(S(=O)(=O)N4CCN(C)CC4)ccc3OCC)nc12 [Sildenafil Mesylate] | 1.12 | 0.763 | 0.989 | 1 | 0.692 | 0.995
N=C(N)N [Guanidine HCl] | 0.653 | 0.962 | 0.525 | 0.612 | 0.512 | 0.648
COc1ccc(-c2coc3cc(O)ccc3c2=O)cc1 [Formononetin] | 0.921 | 0.857 | 0.599 | 1.07 | 0.662 | 1.13
CC(C)COCC(CN(Cc1ccccc1)c1ccccc1)N1CCCC1 (configuration not stated) [Bepridil hydrochloride] | 1.64 | 2.55 | 2.06 | 1.65 | 1.94 | 1.73
O=C(O)Cc1cccc(OCCCN(Cc2cccc(C(F)(F)F)c2Cl)CC(c2ccccc2)c2ccccc2)c1 | 1.18 | 0.78 | 0.825 | 1.32 | 0.721 | 0.79
COC(=O)C1=CO[C@@H](O[C@@H]2O[C@H](CO)[C@@H](O)[C@H](O)[C@H]2O)[C@@H]2[C@@H](C)[C@@H](O)C[C@H]12 [Loganin] | 0.879 | 0.804 | 1.02 | 0.781 | 0.691 | 0.971
Cc1nc(C)c(Cl)c(O)c1Cl [Clopidol] | 0.853 | 1.1 | 0.432 | 1.15 | 0.83 | 1.61
CCCc1nc(C(C)(C)O)c(C(=O)OCc2oc(=O)oc2C)n1Cc1ccc(-c2ccccc2-c2nnn[nH]2)cc1 [Olmesartan Medoxomil] | 2.78 | 2.49 | 2.38 | 3.38 | 3.32 | 3.28
NC1=NCC2c3ccccc3Cc3ccccc3N12 (configuration not stated) [Epinastine HCl] | 1.16 | 1.15 | 1.13 | 1.2 | 0.717 | 1.43
COc1cc2c(N3CCN(C(=O)Nc4ccc(OC(C)C)cc4)CC3)ncnc2cc1OCCCN1CCCCC1 [Tandutinib (MLN518)] | 0.691 | 1.73 | 1.35 | 2.68 | 1.52 | 1.12
CCCCCC(=O)O[C@]1(C(C)=O)CC[C@H]2[C@@H]3CCC4=CC(=O)CC[C@]4(C)[C@H]3CC[C@@]21C [Hydroxyprogesterone caproate] | 0.774 | 1.41 | 2.27 | 1.18 | 0.603 | 0.921
CC1(C)CC[C@]2(NC(=O)C(C)(F)F)CC[C@]3(C)[C@H](C(=O)C=C4[C@@]5(C)C=C(C#N)C(=O)C(C)(C)[C@@H]5CC[C@]43C)[C@@H]2C1 [Omaveloxolone (RTA-408)] | 6.36 | 4.96 | 6.92 | 7.18 | 5.59 | 6.32
Cc1c(-c2ccc(O)cc2)n(Cc2ccc(OCCN3CCCCCC3)cc2)c2ccc(O)cc12 [Bazedoxifene HCl] | 5.12 | 4.91 | 3.42 | 4.82 | 4.62 | 4.32
O=C(CSc1nc2c(c(=O)n1-c1ccccc1)SCC2)Nc1ccc(-c2ccccc2)cn1 | 1.36 | 1.81 | 1.11 | 0.832 | 1.42 | 0.588
Cc1cc(C)c(CNC(=O)c2cc(-c3ccc(CN4CCOCC4)cc3)cc3c2cnn3C2CCCC2)c(=O)[nH]1 | 1.48 | 1.7 | 0.808 | 1.97 | 1.44 | 0.692
CCCC(=O)O[C@]1(C(=O)CO)CC[C@H]2[C@@H]3CCC4=CC(=O)CC[C@]4(C)[C@H]3[C@@H](O)C[C@@]21C [Hydrocortisone butyrate] | 1.21 | 2.18 | 1.87 | 1.7 | 1.87 | 2.45
C[C@]12CC[C@@H]3c4ccc(O)cc4CC[C@H]3[C@@H]1CC[C@@H]2OC(=O)CCC1CCCC1 [Estradiol Cypionate] | 1.29 | 1.56 | 1.4 | 1.23 | 0.84 | 1.34
C[C@]12CCC(=O)C=C1C=C[C@@H]1[C@@H]2CC[C@@]2(C)[C@H]1CC[C@@]21CCC(=O)O1 [Canrenone] | 1.64 | 0.961 | 1.1 | 1.33 | 1.24 | 1.05
COC(=O)C1=CO[C@@H](O[C@@H]2O[C@H](CO)[C@@H](O)[C@H](O)[C@H]2O)[C@@H]2C(CO)=CC[C@H]12 [Geniposide] | 0.724 | 0.87 | 1.03 | 0.949 | 0.616 | 1.23
Cc1ccccc1N1CCN(CCc2nnc3n2CCCC3)CC1 [Dapiprazole Hydrochloride] | 1.23 | 0.715 | 0.81 | 0.786 | 1.09 | 1.17
CCN(CC)CCCCNc1ncc2cc(-c3cc(OC)cc(OC)c3)c(NC(=O)NC(C)(C)C)nc2n1 | 3.18 | 1.42 | 2.75 | 3.93 | 1.84 | 1.16
CCN1C(=O)NC(c2ccccc2)C1=O (configuration not stated) [Ethotoin] | 0.868 | 0.725 | 0.615 | 0.863 | 0.528 | 1.28
Nc1nc2[nH]cc(CCc3ccc(C(=O)N[C@@H](CCC(=O)O)C(=O)O)cc3)c2c(=O)[nH]1 [Pemetrexed] | 1.73 | 2.69 | 1.14 | 0.521 | 1.85 | 3.1
